Values joined by “and” are separate entries in the source; they are usually repeats but may differ in a detail not shown here. Equal values may be shown once. Some compounds were tested as several samples or in several runs, with calls that do not always agree. Active and inactive are the calls of the source. Where a call stands in place of a potency, no number is given. Unless noted, calls come from the whole dose curve.
Tested on: not listed separately
Test: qHTS assay to identify small molecule antagonists of the thyroid receptor (TR) signaling pathway (AID 743065; active = well fitted inhibition curve with a large enough effect in the repeat runs; inconclusive = weak or mixed curves; inactive = no such curve, though single readings can be large or run the other way; note: nearly all actives have a fitted effect of over 55% in size; note: potency is the fitted concentration of half-maximal effect)
Conditions: GH3.TRE-Luc, T3-stimulated luciferase inhibition, 23.5 h; series mostly up to 70.3 µM
Outline: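 Antagonism measured as loss of luciferase signal in GH3 cells stably carrying a TRE-luciferase reporter, co-treated with compound and T3 (1 nM final) for 23.5 h at 37 C. Viability was read in the same well by CellTiter-Fluor.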

SMILES	Potency
CC1(C)[C@H](C(=O)O[C@H](C#N)c2cccc(Oc3ccccc3)c2)[C@@H]1C=C(Br)Br	inactive
CC(C)(C)CC(C)(C)c1ccc(O)cc1	26.6 µM (active) and 21.7 µM (active)
O=C(O)COc1cc(Cl)c(Cl)cc1Cl	54.5 µM (active)
C[C@@H]1C[C@@H]([C@H](O)CC2CC(=O)NC(=O)C2)C(=O)[C@@H](C)C1	66.8 nM (active) and 60.8 nM (active)
CC(C)CCCCCCCOC(=O)c1ccccc1C(=O)OCCCCCCCC(C)C	inactive
CCC1(CCC(C)C)C(=O)NC(=O)NC1=O	inactive
C[CH2][Hg][S]c1ccccc1C(=O)O	335 nM (active) and 243 nM (active)
[Cl-].[Cl-].[Hg+2]	841 nM (active) and 1.21 µM (active) and 193 nM (active)
O=C1c2ccccc2C(=O)N1SC(Cl)(Cl)Cl	2.4 µM (active) and 1.54 µM (active)
CCCCCCCCn1sccc1=O	4.87 µM (active) and 3.6 µM (active)
COC1=CC(=O)O[C@@H](/C=C/c2ccc3c(c2)OCO3)C1	0.0585 µM (active)

Tested on: thyroid hormone receptor (rat, GH3 cells)
Test: qHTS assay to identify small molecule agonists of the thyroid receptor (TR) signaling pathway (AID 743066)
Conditions: GH3.TRE-Luc cells, TR agonist luciferase, 24 h; series mostly up to 83.9 µM

SMILES	Potency	activation
CC1(C)[C@H](C(=O)O[C@H](C#N)c2cccc(Oc3ccccc3)c2)[C@@H]1C=C(Br)Br	inactive	–
CCCN(CCC)C(=O)Cc1c(-c2ccc(Cl)cc2)nc2ccc(Cl)cn12	inactive	–
Cc1ncc(C[n+]2csc(CCO)c2C)c(N)n1	inactive	–
CN1C[C@H](C(=O)N[C@]2(C)O[C@@]3(O)[C@@H]4CCCN4C(=O)[C@H](Cc4ccccc4)N3C2=O)C=C2c3cccc4[nH]cc(c34)C[C@H]21	inactive	–
COc1ccc(C(=O)c2c(C)n(CCN3CCOCC3)c3ccccc23)cc1	inactive	–
O=C(O)COc1cc(Cl)c(Cl)cc1Cl	inactive	–
O=C(O)C(O)C(O)C(=O)O (stereo not given)	inactive	–
C=CCN1C[C@H](C)N([C@H](c2ccc(C(=O)N(CC)CC)cc2)c2cccc(OC)c2)C[C@H]1C	inactive	–
O=C(O)c1cc(I)cc(I)c1I	inactive	–
C[C@@H]1C[C@@H]([C@H](O)CC2CC(=O)NC(=O)C2)C(=O)[C@@H](C)C1	inactive	–
CCC1(CCC(C)C)C(=O)NC(=O)NC1=O	inactive	–
CN1CC[C@]23c4c5ccc(O)c4O[C@H]2[C@@H](O)C=C[C@H]3[C@H]1C5	inactive	–
CC(C)[C@@H](C(=O)O[C@@H](C#N)c1cccc(Oc2ccccc2)c1)c1ccc(Cl)cc1	inactive	–
C[C@H]1[C@@H]2Cc3ccc(O)cc3[C@@]1(C)CCN2C	inactive	–
CCCCCCCCCCCCN=C(N)N	–	-1.59% [at 3.63 µM] (inactive)
O=C1NC(=O)C(=O)C(=O)N1	inactive	–
COC1=CC(=O)O[C@@H](/C=C/c2ccc3c(c2)OCO3)C1	inactive	–
CCC1(C2=NCCN2)Cc2ccccc2O1 (stereo not given)	inactive	–
C[C@]12CC[C@H]3[C@@H](CCC4=CC(=O)CC[C@@H]43)[C@@H]1CC[C@@H]2OC(=O)CCc1ccccc1	inactive	–
CNC(=O)Oc1cccc(N=CN(C)C)c1	inactive	–
NCCc1cc(O)c(O)cc1O	inactive	–
CN(C)C(=O)Nc1cccc(OC(=O)NC(C)(C)C)c1	inactive	–
CN1C(=O)CN=C(c2ccccc2)c2cc([N+](=O)[O-])ccc21	inactive	–
O=C(O)C(F)(F)C(F)(F)C(F)(F)C(F)(F)C(F)(F)C(F)(F)C(F)(F)C(F)(F)F	inactive	–

Target: Estrogen receptor (Homo sapiens) (UniProt P03372)
Sequence (P03372 whole entry, looked up): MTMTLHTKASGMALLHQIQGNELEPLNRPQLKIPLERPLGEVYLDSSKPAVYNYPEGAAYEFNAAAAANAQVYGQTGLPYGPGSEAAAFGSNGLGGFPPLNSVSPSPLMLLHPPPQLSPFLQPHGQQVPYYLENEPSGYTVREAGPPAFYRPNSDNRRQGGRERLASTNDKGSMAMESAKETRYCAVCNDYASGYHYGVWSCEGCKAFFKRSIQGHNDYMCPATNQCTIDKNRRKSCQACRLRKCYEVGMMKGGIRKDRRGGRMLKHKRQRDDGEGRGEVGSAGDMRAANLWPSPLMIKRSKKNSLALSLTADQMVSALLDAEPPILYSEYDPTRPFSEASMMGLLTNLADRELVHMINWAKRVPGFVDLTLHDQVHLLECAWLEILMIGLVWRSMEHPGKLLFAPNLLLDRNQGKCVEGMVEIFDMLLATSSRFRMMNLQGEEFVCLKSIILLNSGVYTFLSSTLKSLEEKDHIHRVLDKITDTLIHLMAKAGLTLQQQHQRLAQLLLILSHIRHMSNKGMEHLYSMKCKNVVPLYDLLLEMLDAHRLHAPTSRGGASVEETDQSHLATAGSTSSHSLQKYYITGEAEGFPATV
Test: qHTS assay to identify small molecule antagonists of the estrogen receptor alpha (ER-alpha) signaling pathway (AID 743069; active = well fitted curve in the direction sought with a large enough effect in the signal ratio in the repeat runs, not every such curve was filed as active; inconclusive = weak or mixed curves, or effect the other way; inactive = no such curve, though single readings can be large or run the other way; the % refers to the signal ratio; note: potency is the fitted concentration of half-maximal effect)
Conditions: HEK293 ER-alpha-UAS-bla, beta-lactamase ratio, antagonist mode; series mostly up to 69.4 µM
Outline: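 Antagonist mode: compounds in DMSO were co-added with 17beta-estradiol to ER-alpha-bla HEK293 cells (2% charcoal-stripped serum) and left 18 h at 37C. Reporter inhibition was measured as FRET fluorescence after 2 h LiveBLAzer substrate at room temperature.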

SMILES	Potency
C[C@H](N)[C@H](O)c1ccc(O)c(O)c1	inactive
O=S(=O)(Cl)Cl	inactive
CN1C[C@H](C(=O)N[C@]2(C)O[C@@]3(O)[C@@H]4CCCN4C(=O)[C@H](Cc4ccccc4)N3C2=O)C=C2c3cccc4[nH]cc(c34)C[C@H]21	61.9 µM [cytotoxic] (active) and inactive
O=C(O)C(O)C(O)C(=O)O (stereo not given)	inactive
COC(=O)Cc1ccccc1	inactive
C=CCN1C[C@H](C)N([C@H](c2ccc(C(=O)N(CC)CC)cc2)c2cccc(OC)c2)C[C@H]1C	inactive
O=C(O)c1cc(I)cc(I)c1I	inactive
NC(=S)c1c(Cl)cccc1Cl	inactive
O=C1c2ccccc2C(=O)N1SC(Cl)(Cl)Cl	24.5 µM [inconclusive] (active)
O=C1NC(=O)C(=O)C(=O)N1	inactive
CC(Oc1cc(Cl)c(Cl)cc1Cl)C(=O)O (stereo not given)	inactive
NCCc1cc(O)c(O)cc1O	inactive
CN(C)C(=O)Nc1cccc(OC(=O)NC(C)(C)C)c1	inactive
CN1C(=O)CN=C(c2ccccc2)c2cc([N+](=O)[O-])ccc21	inactive
O=C(O)C(F)(F)C(F)(F)C(F)(F)C(F)(F)C(F)(F)C(F)(F)C(F)(F)C(F)(F)F	27.5 µM [inconclusive] (active)

Tested on: not listed separately
Test: qHTS assay to identify small molecule antagonists of the estrogen receptor alpha (ER-alpha) signaling pathway - cell viability counter screen (AID 743074);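 note: HEK293 cells carrying ER-alpha-UAS-bla reporter stimulated with 17beta-estradiol; nearly all actives have a fitted effect of over 45% in size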; note: potency is the fitted concentration of half-maximal effect
Conditions: ERalpha-bla HEK293 viability, CellTiter-Glo luminescence, 18 h; series mostly up to 69.4 µM

SMILES	Potency
CCCN(CCC)C(=O)Cc1c(-c2ccc(Cl)cc2)nc2ccc(Cl)cn12	inactive
Cc1ncc(C[n+]2csc(CCO)c2C)c(N)n1	inactive
C[C@H](N)[C@H](O)c1ccc(O)c(O)c1	inactive
O=S(=O)(Cl)Cl	inactive
CN1C[C@H](C(=O)N[C@]2(C)O[C@@]3(O)[C@@H]4CCCN4C(=O)[C@H](Cc4ccccc4)N3C2=O)C=C2c3cccc4[nH]cc(c34)C[C@H]21	inactive
CC(C)(C)CC(C)(C)c1ccc(O)cc1	43.6 µM (active)
COc1ccc(C(=O)c2c(C)n(CCN3CCOCC3)c3ccccc23)cc1	inactive
O=C(O)C(O)C(O)C(=O)O (stereo not given)	inactive
COC(=O)Cc1ccccc1	inactive
CCOP(=O)(SC(C)CC)N1CCSC1=O (stereo not given)	inactive
C=CCN1C[C@H](C)N([C@H](c2ccc(C(=O)N(CC)CC)cc2)c2cccc(OC)c2)C[C@H]1C	inactive
O=C(O)c1cc(I)cc(I)c1I	inactive
CC(C)CCCCCCCOC(=O)c1ccccc1C(=O)OCCCCCCCC(C)C	inactive
O=C(NC(=O)c1cc(F)c(F)cc1Cl)Nc1cc(F)ccc1N1CCC(C(=O)O)CC1	inactive
NC(=S)c1c(Cl)cccc1Cl	inactive
C[CH2][Hg][S]c1ccccc1C(=O)O	13.4 µM (active) and 12.3 µM (active)
CC1(C)CC(=O)CC(C)(C)N1[O]	inactive
[Cl-].[Cl-].[Hg+2]	24.4 µM (active)
CN1CC[C@]23c4c5ccc(O)c4O[C@H]2[C@@H](O)C=C[C@H]3[C@H]1C5	inactive
O=C1c2ccccc2C(=O)N1SC(Cl)(Cl)Cl	21.6 µM (active) and inactive
O=C1NC(=O)C(=O)C(=O)N1	inactive
CCCCCCCCn1sccc1=O	55.1 µM (active) and 51.3 µM (active)
CCC1(C2=NCCN2)Cc2ccccc2O1 (stereo not given)	inactive
CC(Oc1cc(Cl)c(Cl)cc1Cl)C(=O)O (stereo not given)	inactive
C[C@]12CC[C@H]3[C@@H](CCC4=CC(=O)CC[C@@H]43)[C@@H]1CC[C@@H]2OC(=O)CCc1ccccc1	inactive
CNC(=O)Oc1cccc(N=CN(C)C)c1	inactive
NCCc1cc(O)c(O)cc1O	inactive
CN(C)C(=O)Nc1cccc(OC(=O)NC(C)(C)C)c1	inactive
CN1C(=O)CN=C(c2ccccc2)c2cc([N+](=O)[O-])ccc21	inactive
O=C(O)C(F)(F)C(F)(F)C(F)(F)C(F)(F)C(F)(F)C(F)(F)C(F)(F)C(F)(F)F	inactive

From PubChem BioAssay (Tox21)
